High-throughput results (PubChem)
Shown are actives, neighbours in structure and some others; about 12% of the full set was active somewhere.
JMJD2A Tudor: blocks the human JMJD2A Tudor domain; O75164; hit rate 4.4% among 390,000; AID 504339; AlphaScreen JMJD2A-Tudor / H3K4me3 peptide binding; Potency, µM (titrated, usually from 114 µM), inactives show at the highest dose activity change, negative = inhibition, actives largely listed as inhibitors; note: % is set by controls: 0 for no effect and ±100 for the full control effect; nearly all actives have a fitted effect of over 50% in size
G9a inh: inhibitors of human histone lysine methyltransferase G9a; Q96KQ7; G9a H3K9 monomethylation, AlphaScreen, 2 h; Potency, µM (doses to about 102 µM), for inactives: at the top dose activity, negative = inhibition, actives largely listed as inhibitors; hit rate 8.8% among 350,000; note: % is set by controls: 0 for no effect and ±100 for the full control effect; nearly all actives have a fitted effect of over 75% in size
Target sequence (Q96KQ7 913-1193 limits assumed): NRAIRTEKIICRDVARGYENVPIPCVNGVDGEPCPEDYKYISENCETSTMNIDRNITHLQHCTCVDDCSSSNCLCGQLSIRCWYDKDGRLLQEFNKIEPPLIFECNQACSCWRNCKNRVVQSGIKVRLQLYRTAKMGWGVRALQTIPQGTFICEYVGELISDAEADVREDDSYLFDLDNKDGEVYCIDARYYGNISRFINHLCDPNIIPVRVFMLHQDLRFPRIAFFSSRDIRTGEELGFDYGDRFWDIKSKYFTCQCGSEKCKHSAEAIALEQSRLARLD
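AlphaScreen read-out: biotin-H3K9 peptide (500 nM) methylation by 20 nM enzyme with 20 uM SAM, 2 h at room temperature after 15 min compound preincubation; anti-monomethyl H3K9 antibody plus donor/acceptor beads, 10 min dark.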
HP1b binding inh: blocks HP1-beta chromodomain binding to methylated histone tails | P83916 | AlphaScreen HP1-beta / biotin-H3K9me3 peptide binding | Potency, µM (series often up to 114 µM), inactives show at the top dose activity change, negative = inhibition, hits mostly inhibitors | hit rate 0.56% among 390,000 | AID 540317; note: nearly all actives have a fitted effect of over 70% in size
Target sequence (P83916 whole entry, looked up): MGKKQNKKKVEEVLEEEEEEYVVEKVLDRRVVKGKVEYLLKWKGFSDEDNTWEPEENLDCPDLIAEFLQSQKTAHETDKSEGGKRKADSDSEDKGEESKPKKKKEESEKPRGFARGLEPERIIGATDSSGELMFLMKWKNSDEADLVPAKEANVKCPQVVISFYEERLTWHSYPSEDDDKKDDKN
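AlphaScreen: HP1-beta (50 nM) preformed 30 min with biotin-H3(1-18)K9me3 peptide (50 nM) in PBS pH 7.4, 0.01% Tween-20. Compound added for 30 min at RT, then streptavidin donor/nickel chelate acceptor beads (10 ug/mL) for 30 min.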
PLK1 PBD block: blocks phosphopeptide binding to human PLK1 polo-box domain; Potency, µM, inactives show max response, negative = inhibition, most hits filed as inhibitors; P53350; Plk1 PBD binding of FITC phosphopeptide, fluorescence polarization; hit rate 2.8% among 360,000; note: series mostly up to about 57 µM; % is set by controls: 0 for no effect and ±100 for the full control effect; nearly all actives have a fitted effect of over 65% in size
Sfp PPTase inh: Sfp phosphopantetheinyl transferase inhibition; Q9F4F7; Biochemical Sfp PPTase activity, qHTS; Potency, µM, for inactives: largest response in the series, negative = inhibition, usual class: inhibitors; hit rate 3.5% among 310,000; AID 1490;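 note: the enzyme is Sfp with the accession as filed and its product quenches rhodamine fluorescence; 0% = enzyme reaction without inhibitor and -100% = no enzyme wells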
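With Hepes-Na pH 7.6 buffer containing 10 mM MgCl2, Sfp (15 nM) modified BHQ-2-YbbR (12.5 uM) using rhodamine-CoA (5 uM). Two reads 30 minutes apart at 525/598 nm yielded each well's rate.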
BAZ2B inh: blocks human BAZ2B. AlphaScreen BAZ2B-H3K14Ac peptide displacement. Potency, µM (doses to about 114 µM), for inactives: at the highest dose activity change, negative = inhibition, most hits filed as inhibitors. hit rate 4.4% among 360,000. Q9UIF8; note: % is set by controls: 0 for no effect and ±100 for the full control effect; nearly all actives have a fitted effect of over 60% in size
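BAZ2B (50 nM) with biotin-H3(5-23)K14Ac peptide (50 nM) in PBS pH 7.4, 0.01% Tween-20, preformed 30 min, then compound 30 min at room temperature; top concentration 110uM. AlphaScreen streptavidin donor/nickel chelate acceptor beads (10 ug/mL final), 20 min dark, signal read.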
Numbers without * were called inactive; [ ] = dose if it differs, or a comment. Calls come from the whole dose curve; as a rule, active = well fitted curve in the direction sought with a large enough effect; inconclusive = small, poorly fitted or top-dose-only effect, or another doubt; inactive = no such curve, though single readings can be large; an effect the other way counts as inactive or inconclusive. Potency is the fitted concentration of half-maximal effect.

For CCCc1nnc(SCC(=O)Nc2cccc(C(F)(F)F)c2)o1 the results were JMJD2A Tudor -7%, G9a inh 18%, HP1b binding inh 0%, PLK1 PBD block -7%, Sfp PPTase inh 11% and BAZ2B inh 7%.
`CCOC(=O)C1CCN(C(=O)CS(=O)Cc2nc(-c3ccc(C)cc3)oc2C)CC1` (stereo unspecified) gave JMJD2A Tudor -14%, G9a inh 28µM*, HP1b binding inh 18%, PLK1 PBD block inconclusive, Sfp PPTase inh inconclusive and BAZ2B inh 3%.
NC(=NCCc1c[nH]c2ccccc12)NC(=O)c1ccc(Cl)cc1 was read as JMJD2A Tudor inconclusive, G9a inh inconclusive, HP1b binding inh -11%, PLK1 PBD block 0%, Sfp PPTase inh -28% and BAZ2B inh 79µM*.
`COc1cccc(N=Nc2c(=O)[nH]n3c(C)cc(C)nc23)c1` gave JMJD2A Tudor inconclusive, G9a inh -12%[59 µM], HP1b binding inh -10%, PLK1 PBD block 1%, Sfp PPTase inh -25% and BAZ2B inh -31%.
O=C1CN(C(=O)c2cccc(Br)c2)C(c2ccccc2)c2cc(Cl)ccc2N1 (stereo unspecified) was read as JMJD2A Tudor -31%, G9a inh inconclusive, HP1b binding inh 19% and BAZ2B inh -22%.
Screening CCOc1ccc(-n2nnnc2SCC(=O)Nc2ccc(NC(C)=O)cc2)cc1 returned JMJD2A Tudor 4%, G9a inh -3%, HP1b binding inh 49%, PLK1 PBD block 2%, Sfp PPTase inh 13% and BAZ2B inh -4%.
For CN(C(=O)c1ccccc1[N+](=O)[O-])c1ccccc1C(=O)NCc1ccccc1 the results were JMJD2A Tudor -10%, G9a inh 10%, HP1b binding inh 24%, PLK1 PBD block -6%, Sfp PPTase inh 15% and BAZ2B inh -5%.
CCOc1cccc2cc(C(=O)Oc3ccc(OC)cc3)c(=O)oc12 was read as JMJD2A Tudor -29%, G9a inh 20µM*, HP1b binding inh 12%, PLK1 PBD block -4%, Sfp PPTase inh inconclusive and BAZ2B inh -25%.
For CC(Sc1ccccc1)C(=O)N1CCN(S(=O)(=O)c2ccccc2F)CC1 (stereo unspecified) the results were JMJD2A Tudor -3%, G9a inh -1%, HP1b binding inh 39%, PLK1 PBD block -21%, Sfp PPTase inh 13% and BAZ2B inh -2%.
`CN(C)Cc1c(O)ccc2ccccc12` gave JMJD2A Tudor 5%[11.4 µM], G9a inh 7.9µM*, HP1b binding inh 36%, PLK1 PBD block inconclusive, Sfp PPTase inh 6% and BAZ2B inh -18%.
Screening CCOC(=O)c1cccc(NC(=O)CCn2cccc2)c1 returned JMJD2A Tudor -34%, G9a inh 40µM*, HP1b binding inh -4%, PLK1 PBD block -14%, Sfp PPTase inh 16% and BAZ2B inh inconclusive.
Screening COc1cccc(CN2CCNC(=O)C2CC(=O)NCc2cc(C(C)C)no2)c1 (stereo unspecified) returned JMJD2A Tudor -1%, G9a inh 50µM*, HP1b binding inh 28%, PLK1 PBD block -3%, Sfp PPTase inh 3% and BAZ2B inh 2%.
Screening Cn1c2cc(B(O)O)sc2c2cnn(Cc3c(F)cccc3F)c(=O)c21 returned G9a inh -2%[12.7 µM] and BAZ2B inh 3%.
Screening COc1ccc(N2CCN(C3CCCN(Cc4ccc(F)c(F)c4)C3)CC2)cc1 (stereo unspecified) returned JMJD2A Tudor inconclusive, G9a inh 45µM*, HP1b binding inh -20%, PLK1 PBD block -3%, Sfp PPTase inh 9% and BAZ2B inh inconclusive.
CN(C)c1ccc(C2CC(c3cccc(NS(C)(=O)=O)c3)=NN2C(=O)c2ccccc2)cc1 (stereo unspecified) was read as JMJD2A Tudor -25%[11.4 µM], HP1b binding inh inconclusive, PLK1 PBD block -24%, Sfp PPTase inh -3% and BAZ2B inh 20µM*.
CCC(CC)NCc1ccc2c(c1)c1ccccc1n2CC was read as JMJD2A Tudor 20µM*, G9a inh -119%[12.7 µM], HP1b binding inh inconclusive, PLK1 PBD block 21µM*, Sfp PPTase inh 50µM* and BAZ2B inh 45µM*.
Screening O=C(O)CCn1cc(/C=C2/NC(=S)N(c3ccccc3)C2=O)c(-c2ccccc2)n1 returned JMJD2A Tudor inconclusive, G9a inh 22µM*, HP1b binding inh 1%, PLK1 PBD block -16%, Sfp PPTase inh 11% and BAZ2B inh -37%.
For CN(C)C(=C(C#N)C#N)N1CCN(c2ccc(Cl)cc2)CC1 the results were JMJD2A Tudor inconclusive, G9a inh -31%, HP1b binding inh -20%, PLK1 PBD block 30µM*, Sfp PPTase inh 22% and BAZ2B inh -4%.
Screening Cc1ccc(NC(=O)CN(C)C(=O)c2cc(-c3ccco3)nc3ccccc23)cc1 returned JMJD2A Tudor 20µM*, G9a inh 32µM*, HP1b binding inh 50µM*, PLK1 PBD block inconclusive and BAZ2B inh 45µM*.
For COc1ccccc1/C=N\NC(=O)c1ccc(COc2ccc(C)c(C)c2)o1 the results were JMJD2A Tudor -4%, HP1b binding inh 22% and PLK1 PBD block -18%.
CCc1ccc(-c2nc3c(=O)n(C)c(=O)nc-3n(CC)n2)cc1 was read as JMJD2A Tudor -2%[57.1 µM] and HP1b binding inh 18%[57 µM].
For CC[N+](CC)(CC#Cc1ccccc1)CC(=O)c1ccc(Cl)cc1 the results were JMJD2A Tudor -23%, G9a inh 7.1µM*, HP1b binding inh 11%, PLK1 PBD block -3%, Sfp PPTase inh 1% and BAZ2B inh -7%.
`Cc1ccc(CNCC(=O)Nc2cccc(S(=O)(=O)NC3=NCCCCC3)c2)cc1` gave JMJD2A Tudor 7.9µM*, G9a inh 40µM*, HP1b binding inh inconclusive, PLK1 PBD block 1%, Sfp PPTase inh -13% and BAZ2B inh inconclusive.
For CCn1c(CN2CCN(c3cccc(Cl)c3)CC2)nc2c1c(=O)[nH]c(=O)n2C the results were JMJD2A Tudor -31%, G9a inh -25%[59 µM], HP1b binding inh 17% and BAZ2B inh -22%.
Clc1ccc(CNc2ccccc2NCc2ccc(Cl)nc2)cn1 was read as JMJD2A Tudor inconclusive, G9a inh 3.2µM*, HP1b binding inh 1%, PLK1 PBD block -16%, Sfp PPTase inh -2% and BAZ2B inh inconclusive.
For CCOc1ccccc1C(=O)NC1CCNCC1 the results were JMJD2A Tudor -15%, HP1b binding inh 40%, PLK1 PBD block -5%, Sfp PPTase inh -8% and BAZ2B inh 2%.
